Source: PubChem
Only some compounds are listed: those with a hit (about 5.2% of all), similar ones and a draw of the others.
VDR inh = Inhibitors of the vitamin D receptor (VDR): qHTS. AID 504847, 2011. Vitamin D3 receptor (Homo sapiens), P11473. Potency, µM, for inactives: max response, negative = inhibition, usual class: inhibitors. actives 0.93% (n = 400,000). VDR-SRC2-3 peptide fluorescence polarization, 2 h
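Fluorescence polarization assay of small-molecule disruption of VDR binding to coregulator peptide SRC2-3. Compounds and controls pin-transferred, then read after 2 h incubation at ambient room temperature.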
mIDH1 inhibitor = qHTS for Inhibitors of mutant isocitrate dehydrogenase 1 (IDH1): qHTS; Isocitrate dehydrogenase [NADP] cytoplasmic (Homo sapiens), O75874; IDH1-R132H enzyme, NADPH consumption, diaphorase/resazurin fluorescence; Potency, µM (titrated, usually from 76.6 µM), without a hit: at the highest dose activity change, negative = inhibition, usual class: inhibitors; actives 0.093% (n = 390,000); AID 602179, 2012; also: nearly all actives have a fitted effect of over 65% in size
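IDH1-R132H (0.5 ug/mL dispensed) in pH 7.5 Tris buffer was preincubated 30 min with compound, then given a substrate mix of 0.016 mM NADPH and 2 mM alpha-KG for 80 min at room temperature; remaining NADPH was read by diaphorase/resazurin fluorescence.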
Sfp PPTase inh = qHTS Assay for Inhibitors of Bacillus subtilis Sfp phosphopantetheinyl transferase (PPTase). Biochemical Sfp PPTase activity, qHTS. Potency, µM, without a hit: largest response in the series, negative = inhibition, hits mostly inhibitors. actives 3.5% (n = 310,000);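 also: the enzyme is Sfp with the accession as filed and its product quenches rhodamine fluorescence; 0% = enzyme reaction without inhibitor and -100% = no enzyme wells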
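Sfp 15 nM + cpd, 15 min RT; start w/ rhodamine-CoA 5 uM, BHQ-2-YbbR 12.5 uM (final); 50 mM Hepes pH 7.6, 10 mM MgCl2, 0.01% NP-40, 0.01% BSA; read 525/598 nm at 0 and 30 min.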
PLK1 PBD inh = qHTS for Inhibitors of PLK1-PDB (polo-like kinase 1 - polo-box domain): Primary Screen; Serine/threonine-protein kinase PLK1 (Homo sapiens), P53350; Plk1 PBD binding of FITC phosphopeptide, fluorescence polarization; Potency, µM, without a hit: max response, negative = inhibition, actives largely listed as inhibitors; actives 2.8% (n = 360,000); AID 720504, 2013; also: series mostly up to about 57 µM; nearly all actives have a fitted effect of over 65% in size
TrxR1 inh = qHTS Assay for Inhibitors of Mammalian Selenoprotein Thioredoxin Reductase 1 (TrxR1): qHTS; actives 1% (n = 390,000); AID 588453, 2011; recombinant rTrxR1, NADPH fluorescence consumption, selenite substrate; Thioredoxin reductase 1, cytoplasmic (Rattus norvegicus), O89049; Potency, µM (series often up to 114 µM), for inactives: at the top dose activity change, negative = inhibition, usual class: inhibitors; also: nearly all actives have a fitted effect of over 65% in size
Target sequence (O89049 whole entry, looked up): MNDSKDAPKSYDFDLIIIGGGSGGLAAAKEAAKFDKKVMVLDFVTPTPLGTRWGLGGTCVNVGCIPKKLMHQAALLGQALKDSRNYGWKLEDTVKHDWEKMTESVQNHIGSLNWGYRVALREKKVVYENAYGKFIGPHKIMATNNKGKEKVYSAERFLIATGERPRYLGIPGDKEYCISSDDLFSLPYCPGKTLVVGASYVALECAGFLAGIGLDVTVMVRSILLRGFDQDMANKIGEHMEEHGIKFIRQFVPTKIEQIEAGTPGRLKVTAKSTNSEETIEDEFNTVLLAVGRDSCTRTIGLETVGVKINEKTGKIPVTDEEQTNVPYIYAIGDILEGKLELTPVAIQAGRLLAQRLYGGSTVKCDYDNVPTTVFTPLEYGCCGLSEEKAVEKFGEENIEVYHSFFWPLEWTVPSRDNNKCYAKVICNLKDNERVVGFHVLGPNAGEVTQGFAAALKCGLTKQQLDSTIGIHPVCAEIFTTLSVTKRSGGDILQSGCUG
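Rat TrxR1 (90 nM in the dispensed reagent) was pre-reduced with 400 uM NADPH for 5 min at room temperature, then incubated with compound for 15 min. After 400 uM selenite was added, NADPH fluorescence (Ex 340/Em 450 nm) was followed for 8 min.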
TrxR1 substrate = qHTS Assay for Substrates of Mammalian Selenoprotein Thioredoxin Reductase 1 (TrxR1): qHTS | Thioredoxin reductase 1, cytoplasmic (Rattus norvegicus), O89049 | Potency, µM (series often up to 114 µM), inactives show at the highest dose activity change, negative = substrate turnover | purified TrxR1 substrate turnover, NADPH consumption readout | AID 588456, 2011 | actives 0.01% (n = 390,000); also: nearly all actives have a fitted effect of over 50% in size
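Rat TrxR1, dispensed at 90 nM, was prereduced with 400 uM NADPH (final) for 5 min at ~22 deg C, then incubated with compound 15 min before 400 uM selenite. A first-read NADPH fluorescence drop versus no-compound background flagged substrates.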
* hit, by the source's call; ? = inconclusive; · = not tested or not shown; ! = not active in a repeat; [ ] = another dose, or the depositor's remark. Calls follow the shape of the dose curve; as a rule, active = well fitted curve in the direction sought with a large enough effect; inconclusive = small, poorly fitted or top-dose-only effect, or another doubt; inactive = no such curve, though single readings can be large; an effect the other way counts as inactive or inconclusive. Unless noted, % is scaled to controls: 0 for no effect and ±100 for the full control effect; potency is read from the fitted curve at half-maximal effect.

SMILES	VDR inh	mIDH1 inhibitor	Sfp PPTase inh	PLK1 PBD inh	TrxR1 inh	TrxR1 substrate
COc1ccc(-c2c(C)c3ccc(O)cc3oc2=O)cc1OC	?	-1%	-22%	3%	0%	-6%
Cc1ccc(NC(=O)CN2C(=O)c3cccnc3Oc3ccc(Cl)cc32)cc1	-1%	-12%	·	·	11%	-3%
Cc1ccc2c(cnn2C(=O)CCC(=O)NCc2cccc(Cl)c2)c1	-7%	-2%	-23%	?	1%[57.1 µM]	5%[57.1 µM]
CCOC(=O)c1cc(CC)sc1NC(=O)C1CC1	16%	5%	-6%	-5%	11%	-5%
COc1ccc(N=C2S/C(=C\c3ccc(Cl)c([N+](=O)[O-])c3)C(=O)N2CCN(C)C)cc1	?	-10%	40µM*	-13%	-10%[57.1 µM]	-5%[57.1 µM]
CCN(c1cccc(C)c1)S(=O)(=O)c1nnc(NC(=O)c2cccs2)s1	6%	-12%	·	·	3%	-5%
CCCCCn1c(NC(=O)c2ccco2)c(S(=O)(=O)c2ccc(C)cc2)c2nc3ccccc3nc21	?	1%	-23%	21µM*	?	59%
COc1cc(/C=C2\CC/C(=C\c3cc(OC)c(O)c(OC)c3)C2=O)cc(OC)c1O	-14%	-17%	45µM*	4.7µM*	?	-12%
CN1CCN(CCCCC(=O)c2ccccc2)CC1	6%	7%	8%	-8%	10%[57.1 µM]	4%
CC(Oc1ccccc1)C(=O)N[C@@H]1C(=O)N2C(C(=O)OCC3CCCCC3)C(C)(C)S[C@H]12 (stereo partly drawn)	·	·	·	·	-12%	1%
CCC1Sc2ccc(S(=O)(=O)N3CCN(c4ccccc4)CC3)cc2NC1=O (stereo not drawn)	?	-1%	14%	3.4µM*	-15%	-4%
Cc1ccnc(NC(c2ccccc2)c2ccc3cccnc3c2O)c1 (stereo not drawn)	?	-1%	·	?	-77%[57.1 µM]	9%[57.1 µM]
O=C(NC(=S)NNC(=O)c1cccs1)c1ccco1	6%	4%	79µM*	-5%	-16%	1%
COC(=O)c1c[nH]c(=O)c2ccccc12	?	11%	-3%	15µM*	21%[57.1 µM]	8%[57.1 µM]
CC1(C)OC(=O)C2=C(C[C@@H](C3CCCCC3)O[C@@H]2c2ccc(F)cc2)O1	·	·	·	-5%	·	·
C=C(C)C(O)/C=C/c1ccc(OC)cc1 (stereo not drawn)	·	·	-7%	·	·	·
Cc1ccc(C(CCN(Cc2ccccc2)C(=O)c2ccco2)c2ccco2)cc1 (stereo not drawn)	?	7%	40µM*	-26%	-66%	-22%[57.1 µM]
CCOc1ccc(C2CC(c3ccccc3C)n3nc(N)nc3N2)cc1 (stereo not drawn)	?	-3%	15%	21µM*	3%[57.1 µM]	6%[57.1 µM]
CN(C)c1ccc(CCC2C=Cc3ccccc32)cc1 (stereo not drawn)	·	·	·	·	-3%	29%
c1ccc(-c2nnc(NC3=NCCC3)o2)cc1	-7%	23%	-10%	24µM*	7%[57.1 µM]	-7%
Cc1cc(C)c(NC(=O)Cn2c(=O)n(Cc3ccco3)c(=O)c3ccc(C(=O)NC4CCCC4)cc32)c(C)c1	8%	7%	·	·	8%	5%
COc1cccc(/C=C/C(=O)OCC(=O)NCCNC(=O)COC(=O)/C=C/c2cccc(OC)c2)c1	8%	1%	·	-2%	4%	9%
COc1cccc(NC(=S)/C(=C(\[O-])c2ccc([N+](=O)[O-])cc2)[n+]2ccccc2)c1	?	3%	?	7.5µM*	?	-3%
COCCOC(=O)/C(C#N)=C/c1cn(Cc2ccccc2)nc1-c1cccnc1	?	4%	10%	27µM*	8%[57.1 µM]	0%[57.1 µM]
Cc1ccc(-c2csc3ncn(CC(=O)N4CCOCC4)c(=O)c23)cc1C	-1%	8%	-1%	30µM*	-7%	-6%
SMILES	VDR inh	mIDH1 inhibitor	Sfp PPTase inh	PLK1 PBD inh	TrxR1 inh	TrxR1 substrate
COc1cc(C(=S)N2CCCC2)cc(OC)c1OS(=O)(=O)c1ccc(NC(C)=O)cc1	?	6%	35µM*	12µM*	-23%	-12%
CC(C)CC1OC(C)Cc2[nH][nH]c(=O)c21 (stereo not drawn)	·	·	·	-24%	·	·
CC1=C(C(=O)Nc2ccccc2)C(c2ccc[nH]2)n2ncnc2N1 (stereo not drawn)	4%	·	·	·	40µM*!	-3%[57.1 µM]
Cc1cc(-n2c(C)cc(C(=O)CN3C(=O)NC4(CCCCCC4)C3=O)c2C)no1	7%	1%	8%	-2%	-11%	2%
O=C(CCCc1nc2ccccc2s1)Nc1ccccc1	5%	0%	2%	5%	7%	-3%
O=S(=O)(NCCCN1CCOCC1)c1ccc(Cl)s1	?	-2%	5%	8.4µM*	-1%	-4%
O=C(Oc1ccc(N(C(=O)c2ccncc2)S(=O)(=O)c2cccs2)cc1)c1ccncc1	-19%	7%	10%	-17%	40µM*	3%
Cc1ccc(C2C(C#N)=C(N)SC(N)=C2C#N)cc1	-20%	-1%	-22%	33%	?	-6%
CCCCCC(=O)N/N=C/c1ccc([N+](=O)[O-])o1	0%	-2%	-2%	-5%	?	1%
S=C(NCCCc1cnc[nH]1)NCCCN(Cc1ccc(Cl)cc1)c1cc(-c2ccccc2)ccn1	-3%	·	·	·	-21%	-8%
O=C(Nc1ccc(OC(F)F)cc1)c1nc(SCc2ccccc2F)ncc1Cl	·	·	·	·	-3%	-4%
CCN1CCC(N(Cc2cccc(OC)c2)C(=O)Nc2cccc(C)c2C)CC1	-2%	38%	·	·	7%	-5%
Cc1ccc(CNC(C)(C)CO)cc1	6%	4%	-6%	-15%	-3%	-4%
Nc1nc(=S)ss1	?	-6%	·	24µM*	46%[57.1 µM]	-3%[2.29 µM]
